From PubChem BioAssay (EPA / NIEHS)
Inconclusive results are not listed. Calls of active or inactive are those of the source. How the source made its calls: active means hit-call score of the fitted dose curve at least 0.9, where 1 is the maximum; inconclusive means response in the unintended direction; inactive means score below 0.9.

Assay: Tanguay_ZF_120hpf_SOMI_legacy: (Legacy) Oregon State University Tanguay Lab 120 Hour Post-fertilization zebrafish Assay for Somite Malformation (AID 2283647)
Method: Tanguay_ZF_120hpf_legacy is a whole embryo, multiplexed endpoint assay using zebrafish larvae exposed for 120 hours post fertilization on a 96-well plate.Tanguay_ZF_120hpf_SOMI_legacy is one of one assay component(s) measured or calculated from the Tanguay_ZF_120hpf_legacy assay. It is designed to make measurements of zebrafish development as detected with brightfield microscopy of developing zebrafish embryos.Data from the assay component Tanguay_ZF_120hpf_SOMI_legacy was analyzed into 1 assay endpoints. This assay endpoint, Tanguay_ZF_120hpf_SOMI_legacy, was analyzed in the positive analysis fitting direction relative to DMSO as the negative control and baseline of activity. Using a type of morphology reporter, gain-of-signal activity can be used to understand changes in developmentals as they relate to the whole embryo. To generalize the intended target to other relatable targets, this assay endpoint is annotated to the zebrafish development intended target family, where the subfamily is somitogenesis.
Zebrafish husbandry: Tropical 5D wild-type adult zebrafish were housed in at an approximate density of 1000 per 100 gallon tank at the Sinnhuber Aquatic Research Laboratory, Oregon State University, Corvallis, OR. Each tank was kept at standard laboratory conditions of 28C on a 14-h light/10-h dark photoperiod in fish water consisting of reverse osmosis water supplemented with a commercially available salt (Instant Ocean). Spawning funnels were placed into the tanks the night prior, and embryos were collected and staged. To increase bioavailability, the chorion was enzymatically removed using pronase (63.6mg/ml, >/= 3.5U/mg, Sigma-Aldrich: P5147) at 4 hours post fertilization (hpf) using a custom automated dechorionator.Chemical exposures: Six hpf dechorionated embryos were placed 1 embryo per well in a 96-well plate prefilled with 90 ul of EM using automated embryo placement systems (AEPS). Ten microliters of each row of dilution plate 2 was added to 2 exposure plates. The final DMSO concentration used was 0.64% (vol/vol). Thirty-two embryos were also exposed to 5uM trimethyltin chloride (positive control). Plates were sealed to prevent evaporation and foil covered to reduce light exposure and kept in a 28C incubator. Embryos were statically exposed until 120 hpf. At 24 hpf, embryos were assessed for photomotor response using a custom photomotor response analysis tool (PRAT) and for developmental toxicity endpoints (MO24: mortality at 24 hpf, DP: developmental progression, SM: spontaneous movement, and NC: notochord distortion). At 120 hpf, locomotor activity was measured using Viewpoint Zebralab and assessed for 18 endpoints. Zebrafish acquisition and analysis program (ZAAP), a custom program designed to inventory, acquire, and manage zebrafish data, was used to collect developmental endpoints as either present or absent (i.e., binary responses were recorded). If mortality occurred for an embryo (at either 24 or 120 hpf), the non-mortality endpoints were not measured.
In the case of `Fc1ccccc1[C@@H](F)COC1CCC(Nc2ncnc3[nH]ncc23)CC1` (stereo not given in full), the outcome is reported as “inactive”.
For `Cc1ccc(N)cc1O`, the outcome was “inactive”.
For `COC(=O)c1ccccc1O`, the outcome was “inactive”.
In the case of `CCCCCCCCCCCCc1ccccc1`, the outcome is reported as “inactive”.
In the case of `Oc1ccc2c(c1)-c1ccccc1C2`, the AC50 is reported as 49.1 µM (active).
In the case of `CC1(C)C(=O)N(Br)C(=O)N1Br`, the outcome is reported as “inactive”.
With `O=C(O)CCN(C1(C(=O)NO)CCCC1)S(=O)(=O)c1ccc(Oc2ccc(F)cc2)cc1` the outcome was “inactive”.
For `CC[C@H]1OC(=O)[C@H](C)[C@@H](O[C@H]2C[C@@](C)(OC)[C@@H](O)[C@H](C)O2)[C@H](C)[C@@H](O[C@@H]2O[C@H](C)C[C@H](N(C)C)[C@H]2O)[C@](C)(O)C[C@@H](C)C(=O)[C@H](C)[C@@H](O)[C@]1(C)O`, the outcome was “inactive”.
In the case of `CC[C@H]1CC[C@H](NCc2cc3c(cc2OC)[C@H]2C[C@H]2C(=O)N3C)[C@H](c2ccccc2)N1`, the outcome is reported as “inactive”.
In the case of `CC/C(=C\C(=N/O)C(N)=O)C(C)[N+](=O)[O-]` (stereo not given), the outcome is reported as “inactive”.
With `COCCOc1cc2cc(C(=O)NC3CCN(C(C)C)CC3)n(CC(=O)Nc3ccc(Cl)cn3)c2cn1` the outcome was “inactive”.
For `Nc1ccc(Nc2ccccc2)cc1`, the AC50 was 40.1 µM (active).
For `CC(=O)c1ccc2c(c1)[C@H](NC(=O)c1ccc(F)cc1)[C@@H](O)C(C)(C)O2`, the outcome was “inactive”.
With `CC(=O)OC[C@H]1O[C@@](COC(C)=O)(O[C@H]2O[C@H](COC(C)=O)[C@@H](OC(C)=O)[C@H](OC(C)=O)[C@H]2OC(C)=O)[C@@H](OC(C)=O)[C@@H]1OC(C)=O` the outcome was “inactive”.
In the case of `Cn1cnc([N+](=O)[O-])c1Sc1ncnc2nc[nH]c12`, the outcome is reported as “inactive”.
With `Nc1cccc(N)c1` the outcome was “inactive”.
With `CNS(=O)(=O)c1cc(C(=O)N2CCC(CCN3C4CCC3CC(n3c(C)nc5ccccc53)C4)(c3cccc(F)c3)CC2)c(Cl)cc1F` (stereo not given) the outcome was “inactive”.
In the case of `CC(C)=CCC/C(C)=C/CO`, the outcome is reported as “inactive”.
With `O=C(OC[C@H]1O[C@@H](OC(=O)c2cc(O)c(O)c(OC(=O)c3cc(O)c(O)c(O)c3)c2)[C@H](OC(=O)c2cc(O)c(O)c(OC(=O)c3cc(O)c(O)c(O)c3)c2)[C@@H](OC(=O)c2cc(O)c(O)c(OC(=O)c3cc(O)c(O)c(O)c3)c2)[C@@H]1OC(=O)c1cc(O)c(O)c(OC(=O)c2cc(O)c(O)c(O)c2)c1)c1cc(O)c(O)c(OC(=O)c2cc(O)c(O)c(O)c2)c1` the outcome was “inactive”.
In the case of `Cc1ccc(S(=O)(=O)O)cc1C`, the outcome is reported as “inactive”.
For `CCC(C)(C)C(=O)O[C@H]1C[C@@H](C)C=C2C=C[C@H](C)[C@H](CC[C@@H]3C[C@@H](O)CC(=O)O3)[C@H]21`, the outcome was “inactive”.
In the case of `Clc1nc(Cl)c(Cl)c(Cl)c1Cl`, the outcome is reported as “inactive”.
For `CCOC(=O)COc1ccc2c(c1)CC(NCC(O)c1cccc(Cl)c1)CC2` (stereo not given), the outcome was “inactive”.
For `CN(C)c1ccc(Cc2ccc(N(C)C)cc2)cc1`, the outcome was “inactive”.
With `CCCCC(CC)COC(=O)c1ccc(C(=O)OCC(CC)CCCC)cc1` (stereo not given) the outcome was “inactive”.
In the case of `Cn1c(=O)cc(Oc2ccc(F)cc2F)c2cnc(NCC(C)(C)O)nc21`, the outcome is reported as “inactive”.
In the case of `CC[C@H](C)C(=O)O[C@H]1C[C@@H](C)C=C2C=C[C@H](C)[C@H](CC[C@@H]3C[C@@H](O)CC(=O)O3)[C@H]21`, the outcome is reported as “inactive”.
For `C1=CCCC=CCCC=CCC1`, the outcome was “inactive”.
In the case of `C[C@](N)(Cc1ccc(O)c(O)c1)C(=O)O`, the outcome is reported as “inactive”.
For `O=c1[nH]c2ccc(S(=O)CCN3CCC(Cc4ccc(F)cc4)CC3)cc2o1` (stereo not given), the outcome was “inactive”.
With `O=C1OC(=O)C2C3C=CC(C3)C12` (stereo not given) the outcome was “inactive”.
For `CC(C)CCO`, the outcome was “inactive”.
In the case of `C1N2CN3CN1CN(C2)C3`, the outcome is reported as “inactive”.
In the case of `On1ccccc1=S`, the outcome is reported as “inactive”.
With `CC(C)=CCCC(C)=CC=O` the outcome was “inactive”.
In the case of `Cc1c(-c2cccnc2)c2ccccc2n1CCCCC(=O)O`, the outcome is reported as “inactive”.
For `O=C(CCCCCCCCc1cccnc1)N1CCC(C=C(c2ccccc2)c2ccccc2)CC1`, the outcome was “inactive”.
For `CCOc1cccc(-n2cc(C(=O)N3CCN(c4cc(C(=O)O)c5ccccc5c4)CC3)nc2-c2ccc(C)cc2)c1`, the outcome was “inactive”.
In the case of `CC(C)=CCCC(C)CCO` (stereo not given), the outcome is reported as “inactive”.
For `CCCN(C1CCN(C(=O)C2CCNCC2)CC1)[C@@H]1CCc2ccc(OC)cc2C1`, the outcome was “inactive”.
